Our source for the outcome and AC50 values is PubChem BioAssay (EPA / NIEHS).

Records with an inconclusive call do not appear. Activity calls are given as the source filed them. Rule for the calls: active = hit-call score of the fitted dose curve at least 0.9, where 1 is the maximum; inconclusive = response in the unintended direction; inactive = score below 0.9.

mouse Cholecystokinin, CCK2 Receptor (CCKB), Cckbr (gene 12426), sequence (P56481 whole entry, looked up): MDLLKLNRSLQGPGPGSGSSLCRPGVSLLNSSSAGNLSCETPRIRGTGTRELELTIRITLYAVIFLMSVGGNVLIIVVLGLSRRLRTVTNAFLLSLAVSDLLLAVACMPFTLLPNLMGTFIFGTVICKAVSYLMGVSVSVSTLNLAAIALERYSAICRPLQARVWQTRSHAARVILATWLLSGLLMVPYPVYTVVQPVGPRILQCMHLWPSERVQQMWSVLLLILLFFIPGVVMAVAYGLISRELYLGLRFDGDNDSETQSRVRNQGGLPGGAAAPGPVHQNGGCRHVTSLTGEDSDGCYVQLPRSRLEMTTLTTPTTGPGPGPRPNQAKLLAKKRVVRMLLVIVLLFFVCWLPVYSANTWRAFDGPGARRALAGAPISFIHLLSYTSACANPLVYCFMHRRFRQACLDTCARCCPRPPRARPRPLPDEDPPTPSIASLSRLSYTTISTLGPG
guinea pig Bradykinin Receptor B2 (BK2), BDKRB2 (gene 100135486), sequence (O70526 whole entry, looked up): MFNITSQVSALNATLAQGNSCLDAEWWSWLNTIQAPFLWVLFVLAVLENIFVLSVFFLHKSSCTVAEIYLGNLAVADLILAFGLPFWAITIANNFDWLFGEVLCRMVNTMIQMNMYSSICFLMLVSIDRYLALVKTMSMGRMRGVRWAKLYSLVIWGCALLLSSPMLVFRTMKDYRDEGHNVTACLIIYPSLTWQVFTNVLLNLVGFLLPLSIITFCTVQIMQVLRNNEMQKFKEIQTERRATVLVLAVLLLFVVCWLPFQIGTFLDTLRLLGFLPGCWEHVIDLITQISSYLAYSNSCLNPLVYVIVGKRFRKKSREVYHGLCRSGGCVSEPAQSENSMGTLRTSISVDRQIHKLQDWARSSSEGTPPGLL
guinea pig Serotonin, 5-Hydroxytryptamine Receptor 4 (5HT4), HTR4 (gene 100135548), sequence (O70528 whole entry, looked up): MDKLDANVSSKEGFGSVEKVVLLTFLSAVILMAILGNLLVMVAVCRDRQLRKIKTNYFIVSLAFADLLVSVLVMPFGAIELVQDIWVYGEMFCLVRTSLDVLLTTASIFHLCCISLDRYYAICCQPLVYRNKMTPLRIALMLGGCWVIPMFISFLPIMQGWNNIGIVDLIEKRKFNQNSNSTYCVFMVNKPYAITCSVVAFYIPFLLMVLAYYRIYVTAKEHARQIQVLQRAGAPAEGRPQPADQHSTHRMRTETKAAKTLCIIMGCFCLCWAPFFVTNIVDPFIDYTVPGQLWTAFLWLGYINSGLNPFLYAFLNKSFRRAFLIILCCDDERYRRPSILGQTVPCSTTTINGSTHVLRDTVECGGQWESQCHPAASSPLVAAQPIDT

The first assay addresses guinea pig Bradykinin Receptor B2 (BK2), BDKRB2 (gene 100135486) (UniProt O70526). Briefly: NVS_GPCR_gBK2: NovaScreen (NVS) G Protein-Coupled Receptor Assay for guinea pig Bradykinin Receptor B2 (BK2) (AID 2283292). An outline of the steps:
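Radioligand displacement on guinea pig ileum membranes for 1 h, read by filter-based scintillation counting; loss of signal relative to DMSO. Compounds were screened in duplicate at 25 uM, and those passing the threshold were retested in concentration-response up to 50 uM.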
Consider `CCC(C)(C)C(=O)OC1=C(c2ccc(Cl)cc2Cl)C(=O)OC12CCCCC2`, for which the compound was classed as inactive.
Consider `COC(=O)c1ccccc1S(=O)(=O)NC(=O)N(C)c1nc(C)nc(OC)n1`, for which the outcome was inactive.
`C#CCN1C(=O)COc2cc(F)c(N3C(=O)C4=C(CCCC4)C3=O)cc21`: the compound was called inactive.

The next assay has as its target mouse Cholecystokinin, CCK2 Receptor (CCKB), Cckbr (gene 12426) (UniProt P56481). Briefly: NVS_GPCR_mCKKBCentral: NovaScreen (NVS) G Protein-Coupled Receptor Assay for mouse Cholecystokinin, CCK2 Receptor (CCKB) (AID 2283293). The method, boiled down: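 Radioligand displacement binding on mouse forebrain membranes, 2 h exposure, filter-based scintillation counting. Primary screen in duplicate at 25 uM; actives (e.g. ≥30% inhibition) retested in concentration-response up to 50 uM; loss of binding signal relative to DMSO.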
For `CCC(C)(C)C(=O)OC1=C(c2ccc(Cl)cc2Cl)C(=O)OC12CCCCC2`, the compound was classed as inactive.
The same measure, in the same setting: to `CC(C)(C)C(O)C(Oc1ccc(Cl)cc1)n1cncn1` (configuration not stated) belongs “inactive”.
With `CC[C@H](C)[C@H]1O[C@]2(C=C[C@@H]1C)C[C@@H]1C[C@@H](C/C=C(\C)[C@@H](O[C@H]3C[C@H](OC)[C@@H](O[C@H]4C[C@H](OC)[C@@H](O)[C@H](C)O4)[C@H](C)O3)[C@@H](C)/C=C/C=C3\CO[C@@H]4[C@H](O)C(C)=C[C@@H](C(=O)O1)[C@]34O)O2` (tested in a mixture with another compound), the AC50 was 12.4 µM (active).
With `CCCN(CCOc1c(Cl)cc(Cl)cc1Cl)C(=O)n1ccnc1`, the AC50 is 6.71 µM (active).
For the compound `CCc1ccc(C(=O)NN(C(=O)c2cc(C)cc(C)c2)C(C)(C)C)cc1`, the result was inactive.
For `Oc1ccc(Cl)cc1Cc1ccccc1`, the AC50 is 19.8 µM (active) [middle of 4 runs].

Another assay concerns the target guinea pig Serotonin, 5-Hydroxytryptamine Receptor 4 (5HT4), HTR4 (gene 100135548) (UniProt O70528). The assay can be described thus: NVS_GPCR_g5HT4: NovaScreen (NVS) G Protein-Coupled Receptor Assay for guinea pig Serotonin, 5-Hydroxytryptamine Receptor 4 (5HT4) (AID 2283294). The method, boiled down: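 Guinea pig striatal membranes; radioligand competitive displacement, filtration and scintillation counting after 1 h. Primary screen in duplicate at 25 uM; actives then tested in concentration series; loss of binding signal fitted relative to DMSO.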
For `N#Cc1c(Cl)c(Cl)c(Cl)c(C#N)c1Cl`, the compound was called inactive.
With `Oc1ccc(Cl)cc1Cc1ccccc1`, the AC50 is 17.2 µM (active) [middle of 6 runs].
Still for that read-out and setting: the figure for `O=C(Nc1ccccc1)Nc1cnns1` is 6.99 µM (active).
